# Reference: PubChem BioAssay
# Unmarked numbers belong to inactive results. Calls of active or inactive are those of the source. Cut-off read from the data, not from the text of the source, unless noted: active = inhibition above about 42%; inactive = the rest.
# Legend:
# [1] = target: Nuclear receptor coactivator 3 (Homo sapiens) (UniProt Q9Y6Q9); test: NCOA3 GAL4-fusion reporter inhibition – cell-based, luminescence, quadruplicate, confirmation (AID 588792;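 active = mean inhibition over 43.08%, the solvent-only control mean plus 3 SD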;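 note: 0% = DMSO treated cells and 100% = gossypol at 36 µM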); conditions: HEK293 GAL4-SRC3 luciferase reporter, at 3.6 µM, active compounds read high
# [2] = tested on: transactivating tegument protein VP16 (Human herpesvirus 1), Gal4-VP16 luciferase reporter; test: repression of VP16-driven luciferase reporter – cell-based, luminescence, high throughput, counter-screen for SRC3 inhibitor project (AID 588794; in the data active = inhibition above about 30%); conditions: mammalian cells, at 3.6 µM, active compounds read high
# [3] = StAR promoter reporter inhibitors, counter-screen for LRH-1 inverse agonist project, cell-based, luminescence, high throughput (AID 651611; in the data active = inhibition above about 28%); conditions: StAR promoter luciferase reporter counterscreen, at 3.6 µM, active compounds read high
# [4] = target: Nuclear receptor subfamily 5 group A member 2 (Homo sapiens) (UniProt O00482); test: NR5A2 activity suppression in reporter cells – cell-based, luminescence, confirmation (AID 651613); conditions: cell-based LRH-1 luciferase reporter, inverse agonism; at 3.6 µM; active compounds read high;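 note: HEK293T cells co-transfected with LRH-1 and StAR promoter luciferase reporter; 0% = vehicle wells and 100% = parental cells lacking receptor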
# Nuclear receptor subfamily 5 group A member 2 (Homo sapiens), sequence (O00482 whole entry, looked up): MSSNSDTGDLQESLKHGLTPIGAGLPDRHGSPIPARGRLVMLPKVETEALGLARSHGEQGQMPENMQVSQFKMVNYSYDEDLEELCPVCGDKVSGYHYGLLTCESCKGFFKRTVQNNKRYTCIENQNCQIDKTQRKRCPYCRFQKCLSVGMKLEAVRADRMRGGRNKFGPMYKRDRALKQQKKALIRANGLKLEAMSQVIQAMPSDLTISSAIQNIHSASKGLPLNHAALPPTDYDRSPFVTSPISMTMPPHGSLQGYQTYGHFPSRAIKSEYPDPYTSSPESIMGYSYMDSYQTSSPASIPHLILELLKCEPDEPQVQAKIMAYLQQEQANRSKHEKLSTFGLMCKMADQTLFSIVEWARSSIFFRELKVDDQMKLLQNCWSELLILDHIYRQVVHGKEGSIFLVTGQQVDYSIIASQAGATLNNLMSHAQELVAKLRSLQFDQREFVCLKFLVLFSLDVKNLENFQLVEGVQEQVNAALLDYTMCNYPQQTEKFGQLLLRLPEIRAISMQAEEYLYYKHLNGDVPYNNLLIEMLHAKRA
# [5] = target: Steroidogenic factor 1 (Homo sapiens) (UniProt Q13285); test: inverse agonism at SF1 nuclear receptor – cell-based, luminescence, high throughput, counter-screen for LRH-1 inverse agonist project (AID 651614; in the data active = inhibition above about 44%;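 note: cells cotransfected with StAR promoter reporter and SF1 expression vector; 0% = vehicle on cells with receptor and 100% = vehicle on cells lacking receptor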); conditions: cell-based SF1 luciferase reporter, at 3.6 µM, active compounds read high
# Steroidogenic factor 1 (Homo sapiens), sequence (Q13285 whole entry, looked up, the tested form may be a part): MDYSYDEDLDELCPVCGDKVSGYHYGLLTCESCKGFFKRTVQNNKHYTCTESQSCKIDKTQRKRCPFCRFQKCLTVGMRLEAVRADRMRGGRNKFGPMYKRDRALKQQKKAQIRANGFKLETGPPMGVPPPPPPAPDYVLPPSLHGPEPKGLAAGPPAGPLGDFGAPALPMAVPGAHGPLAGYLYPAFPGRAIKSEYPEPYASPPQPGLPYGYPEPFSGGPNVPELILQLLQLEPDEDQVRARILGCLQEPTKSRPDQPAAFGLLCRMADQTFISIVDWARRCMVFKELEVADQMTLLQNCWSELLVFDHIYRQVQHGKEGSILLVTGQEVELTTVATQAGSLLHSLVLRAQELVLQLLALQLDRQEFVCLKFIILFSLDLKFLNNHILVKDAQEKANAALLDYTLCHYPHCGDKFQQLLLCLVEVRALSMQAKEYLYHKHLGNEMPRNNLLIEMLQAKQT
# [6] = compounds suppressing VP16-driven luciferase signal – cell-based, luminescence, high throughput, counter-screen for LRH-1 inverse agonist project (AID 651615; in the data active = inhibition above about 33%); conditions: Gal4-VP16 luciferase reporter cells, at 3.6 µM, active compounds read high
# [7] = tested on: transactivating tegument protein VP16 (Human herpesvirus 1); test: compounds suppressing VP16-driven luciferase signal – cell-based, luminescence, single concentration, counter-screen for SRC2 inhibitor project (AID 652007; in the data active = inhibition above about 36%); conditions: cell-based VP16 transactivation luciferase reporter, at 8.9 µM, active compounds read high
# [8] = target: Nuclear receptor coactivator 2 (Homo sapiens) (UniProt Q15596); test: inhibition of GAL4-SRC2 driven luciferase expression – cell-based, luminescence, HEK293, triplicate, confirmation (AID 652008;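 active = mean inhibition above 46.5%, the solvent-only control mean plus 3 SD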;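 note: 0% = DMSO-treated cells and 100% = Gossypol at 36 µM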); conditions: HEK293 GAL4-SRC2 luciferase reporter, at 8.9 µM, active compounds read high
# Nuclear receptor coactivator 2 (Homo sapiens), sequence (Q15596 whole entry, looked up, the tested form may be a part): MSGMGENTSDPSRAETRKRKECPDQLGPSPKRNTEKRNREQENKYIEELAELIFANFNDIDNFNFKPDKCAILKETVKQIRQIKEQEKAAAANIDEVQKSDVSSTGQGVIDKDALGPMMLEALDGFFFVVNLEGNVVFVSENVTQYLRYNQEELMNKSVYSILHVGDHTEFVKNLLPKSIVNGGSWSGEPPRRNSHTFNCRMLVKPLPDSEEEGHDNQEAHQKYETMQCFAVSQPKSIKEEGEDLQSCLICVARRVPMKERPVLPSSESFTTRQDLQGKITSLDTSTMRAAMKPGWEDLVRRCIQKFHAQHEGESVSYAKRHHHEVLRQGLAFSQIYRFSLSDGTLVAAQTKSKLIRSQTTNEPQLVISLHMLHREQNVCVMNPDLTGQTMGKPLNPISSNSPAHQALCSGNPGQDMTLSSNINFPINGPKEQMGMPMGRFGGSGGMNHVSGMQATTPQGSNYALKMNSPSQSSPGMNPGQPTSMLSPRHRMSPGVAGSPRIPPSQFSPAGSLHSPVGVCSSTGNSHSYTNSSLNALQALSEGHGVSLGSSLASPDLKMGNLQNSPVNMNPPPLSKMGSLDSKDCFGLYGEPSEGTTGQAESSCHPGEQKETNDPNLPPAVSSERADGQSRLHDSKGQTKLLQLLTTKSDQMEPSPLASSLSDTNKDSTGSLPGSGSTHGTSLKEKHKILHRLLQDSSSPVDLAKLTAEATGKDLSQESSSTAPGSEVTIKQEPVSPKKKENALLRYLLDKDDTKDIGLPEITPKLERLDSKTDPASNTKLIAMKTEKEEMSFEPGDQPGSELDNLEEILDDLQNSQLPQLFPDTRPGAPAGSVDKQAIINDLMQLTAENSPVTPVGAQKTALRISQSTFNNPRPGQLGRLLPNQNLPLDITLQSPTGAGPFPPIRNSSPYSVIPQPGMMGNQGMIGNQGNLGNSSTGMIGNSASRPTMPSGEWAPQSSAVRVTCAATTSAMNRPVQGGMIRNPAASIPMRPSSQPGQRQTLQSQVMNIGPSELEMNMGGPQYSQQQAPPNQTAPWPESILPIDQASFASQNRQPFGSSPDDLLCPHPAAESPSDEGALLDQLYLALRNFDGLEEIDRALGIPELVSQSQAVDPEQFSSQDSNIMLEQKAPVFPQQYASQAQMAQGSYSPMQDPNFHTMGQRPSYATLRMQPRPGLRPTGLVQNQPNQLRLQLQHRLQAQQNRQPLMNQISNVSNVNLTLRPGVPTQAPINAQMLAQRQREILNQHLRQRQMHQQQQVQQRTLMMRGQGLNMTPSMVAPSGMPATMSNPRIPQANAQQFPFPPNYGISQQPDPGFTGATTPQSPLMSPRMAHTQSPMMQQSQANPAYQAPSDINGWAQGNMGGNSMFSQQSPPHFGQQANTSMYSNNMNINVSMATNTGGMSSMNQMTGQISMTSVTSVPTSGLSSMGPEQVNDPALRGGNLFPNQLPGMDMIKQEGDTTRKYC
# [9] = target: Nuclear receptor coactivator 1 (Homo sapiens) (UniProt Q15788); test: NCOA1 GAL4-fusion reporter inhibition – cell-based, luminescence, quadruplicate, confirmation (AID 588820;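 active = mean inhibition above 46.68%, the untreated control wells mean plus 3 SD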;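 note: 0% = DMSO wells and 100% = gossypol 36 µM treated wells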); conditions: HEK293 GAL4-SRC1 luciferase reporter, at 3.6 µM, active compounds read high
# Nuclear receptor coactivator 1 (Homo sapiens), sequence (Q15788 whole entry, looked up, the tested form may be a part): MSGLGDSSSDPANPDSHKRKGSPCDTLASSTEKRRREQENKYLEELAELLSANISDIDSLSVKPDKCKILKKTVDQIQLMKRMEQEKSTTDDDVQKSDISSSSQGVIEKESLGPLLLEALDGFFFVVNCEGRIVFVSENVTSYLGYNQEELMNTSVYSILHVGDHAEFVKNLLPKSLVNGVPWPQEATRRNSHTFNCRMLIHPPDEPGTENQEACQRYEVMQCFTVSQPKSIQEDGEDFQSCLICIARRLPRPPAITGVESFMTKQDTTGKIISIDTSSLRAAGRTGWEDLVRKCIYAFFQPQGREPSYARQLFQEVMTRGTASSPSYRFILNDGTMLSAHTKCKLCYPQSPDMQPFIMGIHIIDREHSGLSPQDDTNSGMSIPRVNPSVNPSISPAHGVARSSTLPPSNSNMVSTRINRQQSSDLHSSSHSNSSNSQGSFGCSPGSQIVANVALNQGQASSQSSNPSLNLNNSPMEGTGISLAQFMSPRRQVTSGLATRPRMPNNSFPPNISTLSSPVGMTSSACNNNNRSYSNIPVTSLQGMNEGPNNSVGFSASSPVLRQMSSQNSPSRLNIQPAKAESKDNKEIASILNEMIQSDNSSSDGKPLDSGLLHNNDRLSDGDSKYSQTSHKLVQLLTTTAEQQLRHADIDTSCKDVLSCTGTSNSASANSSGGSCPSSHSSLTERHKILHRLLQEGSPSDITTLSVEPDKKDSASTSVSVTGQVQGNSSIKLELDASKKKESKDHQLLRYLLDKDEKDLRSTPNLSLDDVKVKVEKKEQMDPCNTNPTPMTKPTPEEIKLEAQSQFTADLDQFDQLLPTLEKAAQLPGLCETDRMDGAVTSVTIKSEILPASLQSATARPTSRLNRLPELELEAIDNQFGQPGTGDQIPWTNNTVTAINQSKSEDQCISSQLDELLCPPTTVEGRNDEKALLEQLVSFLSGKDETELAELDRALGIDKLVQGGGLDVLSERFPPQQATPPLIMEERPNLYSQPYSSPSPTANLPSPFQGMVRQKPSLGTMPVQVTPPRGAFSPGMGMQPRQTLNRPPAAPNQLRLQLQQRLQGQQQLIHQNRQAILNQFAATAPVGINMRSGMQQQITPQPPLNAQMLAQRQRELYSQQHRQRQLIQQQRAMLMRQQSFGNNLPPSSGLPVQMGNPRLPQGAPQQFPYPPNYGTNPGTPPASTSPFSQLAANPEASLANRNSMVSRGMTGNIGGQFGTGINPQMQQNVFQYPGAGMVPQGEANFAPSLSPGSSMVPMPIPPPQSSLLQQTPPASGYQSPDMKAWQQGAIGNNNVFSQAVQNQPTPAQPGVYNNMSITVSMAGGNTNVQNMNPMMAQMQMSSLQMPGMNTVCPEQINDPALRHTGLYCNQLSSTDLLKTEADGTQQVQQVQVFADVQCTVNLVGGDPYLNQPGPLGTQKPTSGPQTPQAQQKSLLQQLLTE
# [10] = repression of VP16-driven luciferase reporter – cell-based, luminescence, high throughput, counter-screen for SRC1 inhibitor project (AID 588824; in the data active = inhibition above about 25%); conditions: cell-based VP16 transactivation luciferase luminescence; at 3.6 µM; active compounds read high
smiles,measurement,setting,value
CC(C)c1oc(=O)cc2c1[C@@H](O)[C@H]1OC(=O)[C@@]3(C)C[C@@H](O)[C@@H](O)[C@@]2(C)C13 (stereo partly drawn),inhibition,[1],79.4% (active)
same,inhibition,[2],67.4% (active)
same,inhibition,[3],84.4% (active)
same,inhibition,[4],104% (active)
same,inhibition,[5],90% (active)
same,inhibition,[6],77.4% (active)
same,inhibition,[7],8.02%
same,inhibition,[8],13.1%
COC(=O)C1=C(c2ccc(-c3ccccc3)c(F)c2)C[C@@H]2CC[C@H]1N2C(=O)N1CCOCC1,inhibition,[9],2.48%
same,inhibition,[10],25.3%
C[C@H]1CCC[C@H](O)CCCCCc2cc(O)cc(O)c2C(=O)O1,inhibition,[9],-4.86%
same,inhibition,[10],15.5%
CCOC(=O)[C@]12Cc3cc(Cl)ccc3[C@H]1N(C1CCCCC1)C(=O)c1cc(OC)ccc12,inhibition,[3],87.5% (active)
same,inhibition,[4],105% (active)
same,inhibition,[5],93.1% (active)
same,inhibition,[6],87.7% (active)
N#Cc1c(Br)n(C2OC(CO)C(O)C2O)c2ncnc(N)c12 (stereo not drawn),inhibition,[9],40.9%
same,inhibition,[10],29.9% (active)
same,inhibition,[3],61.8% (active)
same,inhibition,[4],77.3% (active)
same,inhibition,[5],63.2% (active)
same,inhibition,[6],48.6% (active)
same,inhibition,[7],-16.7%
same,inhibition,[8],54.4% (active)
CN1CCN(c2cccc3c2C(=O)c2ccccc2C3=O)CC1,inhibition,[9],20.1%
same,inhibition,[10],14.8%
N#Cc1ccc(Cn2cc(C=O)c3ccccc32)cc1,inhibition,[3],4.87%
same,inhibition,[4],39.1%
same,inhibition,[5],42.4%
same,inhibition,[6],1.97%
CC1=CC(O)C(O)C2(C)C1CC1OC(=O)CC3C(C)C(O)C(=O)C2C13CO (stereo not drawn),inhibition,[3],18.7%
same,inhibition,[4],43% (active)
same,inhibition,[5],45.9% (active)
same,inhibition,[6],-0.77%
COc1ccccc1-n1c(/C=C/c2ccccn2)nc2ccccc2c1=O,inhibition,[3],16.9%
same,inhibition,[4],63.3% (active)
same,inhibition,[5],53.7% (active)
same,inhibition,[6],4.69%
N#Cc1ccc2nc(-c3ccc(CN4CCC(n5c(=O)[nH]c6ccccc65)CC4)cc3)c(-c3ccccc3)nc2c1,inhibition,[3],43.8% (active)
same,inhibition,[4],44% (active)
same,inhibition,[5],43.2% (active)
same,inhibition,[6],27.1%
C[C@@H]1O[C@@H](O[C@H]2C[C@@H](O)[C@]3(CO)[C@H]4[C@H](O)C[C@]5(C)[C@@H](C6COC(=O)C6)CC[C@]5(O)[C@@H]4CC[C@]3(O)C2)[C@H](O)[C@H](O)[C@H]1O (stereo partly drawn),inhibition,[3],92.4% (active)
same,inhibition,[4],103% (active)
same,inhibition,[5],87.3% (active)
same,inhibition,[6],66.4% (active)
COc1ccc(NS(=O)(=O)c2ccc(OCC(=O)N3CCN(C)CC3)cc2)cc1Cl,inhibition,[3],2.1%
same,inhibition,[4],48.2% (active)
same,inhibition,[5],34.7%
same,inhibition,[6],3.62%
COc1cccc2c1C(=O)c1c(O)c3c(c(O)c1C2=O)CC(O)(C(C)=NO)CC3OC1CC(N)C(O)C(C)O1 (stereo not drawn),inhibition,[9],-12.8%
same,inhibition,[10],42.6% (active)
same,inhibition,[4],79.4% (active)
same,inhibition,[5],62.3% (active)
Cc1ccc2c(C)c3ccc4ccccc4c3c[n+]2c1,inhibition,[9],17.2%
same,inhibition,[10],31.6% (active)
same,inhibition,[3],28.1% (active)
same,inhibition,[4],99.6% (active)
same,inhibition,[5],39.4%
same,inhibition,[6],78% (active)
CCN(CC)C(=O)c1ccc(NC(=O)c2cccc(S(=O)(=O)N3CCN(Cc4ccccc4)CC3)c2)cc1,inhibition,[9],-1.69%
same,inhibition,[10],20.8%
COc1ccc2c(c1)/C(=C/c1cnc[nH]1)C(=O)N2,inhibition,[9],13.1%
same,inhibition,[10],19%
same,inhibition,[3],59.4% (active)
same,inhibition,[4],85.8% (active)
same,inhibition,[5],72.9% (active)
same,inhibition,[6],11.2%
